Assay results taken from PubChem BioAssay AID1347426 (Functional Genomics Laboratory (NCATS/FGL), 2020).
Hit rate of the full screen: of about 31,000 sequences, about 1,400 (4.5%) were called active. The sample as a whole holds a higher share of actives than the screen did. A number with no mark means an inactive call.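 Rule for the calls: active = median seed-adjusted z-score above 1 or below -1; inactive = the rest.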

test: Novel Modifiers of Survival Motor Neuron (SMN) Protein: Gene Identification via Genome-wide siRNA Screen; details: HEK293T SMN2-luciferase reporter, siRNA knockdown, 72 h; actives lie on both sides;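 note: luminescence tracks full-length SMN protein made from the SMN2 reporter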
Summary of the method: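 Each of three siRNAs per gene is reverse-transfected (1 pmol) into reporter HEK293T cells whose luciferase output tracks SMN protein level. After 72 h culture, ONE-Glo luminescence is control-normalized, log10-transformed and MAD-standardized; Common Seed Analysis deprioritizes seed-driven hits.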

Sequence | median seed-adjusted z-score
GGAUGUUCCAAAUCACGGATT against MBTD1 | 0.0649
GGUUGGUCUCCUCUUCAUATT against PSMD10 | 0.265
GCGAGAGUCUGCAUAGGUATT against GRIN2D | -0.135
AGAAUAAGUUCAAACAGGATT against RAB4B | -0.207
CCGUGUUCAUUCCUUUUCATT against ZFP41 | 0
GCUCUAGGCUUCAAGGCAATT against CTSL3 | 1.07 (active)
AGACCGCACUGACAGAGGATT against BAIAP2 | -0.0497
GGGAGACGGUAGAAUCAGATT against ATP13A4 | -1.09 (active)
CGCCUACACUCCUACGUGUTT against ZDHHC24 | -0.695
CACCCUGCAGGUUCCCAUATT against HSD17B14 | 0.386
CCAGCUCUGGAAUUAGAUATT against NRBP1 | -1.13 (active)
CGAUAUCUUCACCACAUUATT against KCNJ6 | -1.6 (active)
GGAUAUAACGAGAAUGUCUTT against MED27 | -1.62 (active)
CGAUGUCAGUUUCUAGUAATT against USP42 | -0.0125
GCCUUCGAGUUCCUUGUUUTT against COX6B2 | -0.544
AAUCACAACUCCUAAAAGATT against POLR2J3 | -5.42 (active)
GCAACAUCGUGUUCUUGAATT against GAL3ST1 | 0.263
GAAUAUAACCUGCCGCUUUTT against CD44 | 0
CAGAUGAAAUACUACUUCUTT against ARD1A | -1.05 (active)
GAGUGAAGUAUAAUCCAUATT against TPH1 | -0.055
GGAGGAUGACAAGAUCUAUTT against RNF113A | -0.128
CCUUCUAUCAUGUAAGCUATT against IL1A | 1.12 (active)

Sequence | median seed-adjusted z-score
GGCUAUCUGCUGAAGCGCATT against RASAL1 | -0.089
GAAACGAUGAAAUAAGAUATT against PTGS1 | 0.0458
CGGUGGGAUGGGAACGAAATT against DRAP1 | 1.08 (active)
GCAGCAAAGGAAACCUAAATT against KLRC3 | 0.833
GCUCCGAAGUGUUUACAAUTT against DQX1 | -0.297
GGAUUUGCCUUACCACUAATT against PPP2R5C | 1.14 (active)
GAAUGCAAGAUUUUCGAUUTT against USH2A | 0.0673
GAACUCAUGUCCGACAUAATT against STX1A | 0
GCACGUCACUGUGGUUGUATT against THNSL2 | 0
GCAUAGGCCCAGUAACUUATT against SLC25A34 | -0.256
GCAUCCGUGGAAAUGGUUATT against ASNS | -1.1 (active)
GGAAGGAGCUGUCACGCAATT against MED26 | -1.86 (active)
CAACCACCCUCACAUCAUUTT against NUAK2 | -0.0601
AAUUCUACGAGUCCAAGUATT against GPS1 | 0.205
GGCACGUUCUGAUCCAGAUTT against ACADM | 0.127
CCCUGUCCUUAGCACUCUATT against GFI1B | 0.154
GGAGGCACCUCUCAAGAUATT against THRAP3 | -0.852
GAAUAUGCAUUGCUAACCATT against SV2C | 0.183
CGAAAGAGGCAAAUAUGAATT against CBX3 | -0.893
GGAGCGAGCUGGUGCAUAATT against SH3BP5 | -0.707
CCACGUCUAAAGUCCGAAATT against KIF3C | 0.0126
CAAGGUCUGUAGUCAAAAUTT against ZNF677 | -0.441

Sequence | median seed-adjusted z-score
GAGUCAACCCAUACAUUAATT against PLS1 | -0.0715
CAGCAGAGCCGAUCCAAGATT against GPR37L1 | -0.0348
GAAUUCAGCAUGACCGAUATT against GABPA | 1.43 (active)
GAAAGAAAUCAACUGAUGATT against FBP1 | -0.221
GGUAAAAUCAAGUACCAUATT against TIGD2 | -0.13
GCCUAGAGGUUUGCCCUGATT against ATHL1 | 0
GCUCAACUCUUAUUAGUCATT against ZNF485 | 0.445
ACACCCGCGUGUCUGAUUATT against PPAP2C | -1.12 (active)
AGGCAAAGACGGAACAACATT against TRIM69 | 0.214
GCCUAGAUGAGCGAAUUUATT against LSM3 | -1.36 (active)
CGAUUGCUUUUCUACCAACTT against SCP2 | 0.413
CCACAUUUGUGACGCAAAATT against TPSAB1 | 0.197
CACCUGCGAGUGUUCCAAUTT against CSTB | 1.08 (active)
GAAAGACACUGGGACUCGATT against SNRNP35 | 0.172
GGUCAAUACACCUAAGAAATT against PRDX1 | 0.288
AGUGCAAAAACGUGCUGAATT against AURKAIP1 | 0.067
AAAUCUUCUUUCGACAACATT against RAB37 | 0.0678
GGUGAAUCAUUUGAACUGATT against RCL1 | 0.0807
GGGUCUUCGUCAUGCUCUATT against GPR142 | -0.0636
UCUGCUAUUUGGUCCUGAATT against TOMM34 | -0.503
CAUUAGAUCUGUGAUUAGATT against MCOLN3 | -0.09
CAUUGUGAGCUAUAACGAUTT against CDH10 | 0

Sequence | median seed-adjusted z-score
GACUGUGAGACUUACCAUATT against MED20 | -1.66 (active)
GGAAGAAAAUAGUGCUGCATT against BARX1 | 1.63 (active)
GAAGUAAGUUUGUUGUAGATT against PGAP1 | -0.272
CAACCACACUAACGAGAUUTT against GLRX | -0.0561
CUACAUCAAGAAGACAUAUTT against ABHD2 | -1.21 (active)
CGUUCUAUCAACAAACUCATT against EIF2S1 | -0.175
GGCCUACGUUUGAAAGACATT against ZNF792 | 0
GGAAAUUAUGUAGAACCGATT against ALDH7A1 | -0.406
CGAUUAGGACUGACAAUAATT against IFT57 | -1.1 (active)
GGAGAAAGGAUCACGCUAATT against KCTD1 | 0
GGAUGGUGGCGUCCAAGAUTT against PSMB10 | 0.00939
GCGACUUUCUUGGUUUGCATT against SNX2 | -0.569
CAAGACUGCUGAUGAGUUUTT against HSD17B3 | 0.734
GGCUUUCAUUGAGCAGGAATT against ATP6V1E2 | -0.162
GGAUGAGAACAUUAAAACATT against COQ3 | 0.426
GAGUAUGCCGUGAAGAUCATT against RPS6KA2 | 0.139
ACUCCAUCCUGAACCCUCATT against USP49 | 0.549
UCCCAGUUCUGAUACAUAUTT against SAE1 | 0.831
CCACAUAGGUCAGAAACGATT against CLDN17 | 0
GGGUCAUACGAAUACCGAUTT against VIPR2 | 0.706
CCUUACCUGGAGUACCCAATT against PMPCA | -0.985
AGCAGAUGGUUUUCGAGAATT against COPZ2 | -1.23 (active)

Sequence | median seed-adjusted z-score
CAAGAUCAAGAGUUCCUGATT against CYP2B6 | 0.454
GUAAGCAUUUUAAUUCCAATT against CLCA3 | 0.424
GCAGAAAACUCACCCGAGATT against PCDHB7 | 0.365
CCAGCGCAACAAAGGAAAATT against HMX1 | 1.3 (active)
CACAGUGUUUGAGAACUAUTT against RHOA | -0.219
CGUCAAAAGAGCCCAUAAATT against ENPP5 | -0.0499
CCUGCAAGCUGUCAACUUUTT against PRKACA | -0.137
CGAUUAGUGUCAAAGGCUUTT against MMP7 | 0.0315
GGACAAGAUUGGUGGGUUATT against PEX1 | 0.227
GAGAUUGGGUGGAAGAGAATT against FOXD2 | -0.0853
CCUUCAAUGUGGGCUACCATT against DEGS2 | -0.305
ACAGUGUAUUCAAACAGUATT against NGF | -0.325
GGAAGAAUAUGUUUAGAUATT against UBE2N | 0.995
CAGUACAGGUUGAGUCAAATT against LRRFIP1 | -0.181
GAUUUUGUGCGAUCCAUAATT against CBARA1 | -0.0426
GUUCCUACGUGUACAACGATT against DNASE1L1 | 0.542
GGAGCUUCCCUAUAGUGAATT against HDAC3 | 0.579
GCCUUUGACCUGUCAGUGUTT against ASMT | -0.322
GAGGUUUUAUAUAACCGAUTT against SMC6 | 0.227
GCACUCCCAAGAUUGAUAATT against RBPJ | -0.452
